33 molecules from PubChem BioAssay (NCATS) can be followed below.

The structures appear in SMILES notation. Results filed as inconclusive are left out. A call without a number means that no potency is given here. Calls of active or inactive are those of the source. Calls come from the whole dose curve; as a rule, active = well fitted curve in the direction sought with a large enough effect; inconclusive = small, poorly fitted or top-dose-only effect, or another doubt; inactive = no such curve, though single readings can be large; an effect the other way counts as inactive or inconclusive.
Note: nearly all actives have a fitted effect of over 35% in size.
Potency is the fitted concentration of half-maximal effect.

A short description of the first experiment: Quantitative highthroughput screen to assess conditional lethalithy of NOMO1 cells grown in Human Plasma-Like Medium with dialyzed fetal bovine serum (HPLM+ds) (AID 1963878). The settings on record: NOMO1 AML cells in HPLM+ds, CellTiter-Glo viability, 48 h; series mostly up to 45.8 µM. Summed up:
(§1)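 Each medium arm—HPLM with 10% dialyzed FBS, or RPMI1640 with 5 mM glucose and 10% untreated or dialyzed FBS—was screened against an 11-point, 3-fold compound titration for 48 h at 37 °C, with CellTiter-Glo luminescence as endpoint.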
(Cellular ATP, detected with luciferase, serves as a proxy for viable cell number.)
Regarding `CC(O)=C(C#N)C(=O)Nc1ccc(C(F)(F)F)cc1`, the Potency result is “inactive”.
On the same count and under the same terms, under `C=C1C(=CC=C2CCC[C@]3(C)[C@@H]([C@H](C)CCCC(C)(C)O)CC[C@@H]23)C[C@@H](O)C[C@@H]1O` stands “inactive”; under `CCC[C@@H](NC(=O)[C@@H]1[C@H]2CCC[C@@H]2CN1C(=O)[C@@H](NC(=O)[C@@H](NC(=O)c1cnccn1)C1CCCCC1)C(C)(C)C)C(=O)C(=O)NC1CC1`, “inactive”; under `CN(C)CC=CC(=O)Nc1cc2c(Nc3ccc(F)c(Cl)c3)ncnc2cc1O[C@H]1CCOC1`, 1660 nM (active).
In the case of `CC(C)c1c(C(=O)Nc2ccccc2)c(-c2ccccc2)c(-c2ccc(F)cc2)n1CC[C@H](O)C[C@@H](O)CC(=O)O`, the Potency was 18700 nM (active).
`C[C@H]1C[C@H]2[C@@H]3CCC4=CC(=O)C=C[C@]4(C)[C@@H]3C(=O)C[C@]2(C)[C@@]1(O)C(=O)CO`: the Potency result was “inactive”.
Consider `OCc1ccccc1O[C@@H]1O[C@H](CO)[C@H](O)[C@H](O)[C@H]1O`, for which the Potency was 7430 nM (active).
On the same count and under the same terms, under `C[C@H]1Oc2cc(cnc2N)-c2c(nn(C)c2C#N)CN(C)C(=O)c2ccc(F)cc21` stands “inactive”.
Same read-out and setting: in the case of `CCc1cnn2c(NCc3ccc[n+]([O-])c3)cc(N3CCCC[C@@H]3CCO)nc12` it was 105 nM (active); in that of `O=C(O)[C@H](Cc1c[nH]c2ccccc12)N1C(=O)c2ccccc2C1=O`, “inactive”.
For the molecule `CC(Cc1ccc(O)c(O)c1)(NN)C(=O)O` (stereo not given), the Potency entry is “inactive”.
On the same count and under the same terms, under `CC(C(C)N1CC(=O)NC(=O)C1)N1CC(=O)NC(=O)C1` (stereo not given) stands “inactive”; under `O=C(O)c1ccc(Nc2ncc3c(n2)-c2ccc(Cl)cc2C(c2c(F)cccc2F)=NC3)cc1`, 590 nM (active).
With `O=c1oc2cc(O)ccc2s1`, the Potency result was “inactive”.
Consider `NC1CCC(Nc2nc(Nc3ccc(C(=O)N4CCCCC4)cc3)c3ncn(-c4cccc(F)c4)c3n2)CC1` (stereo not given), for which the Potency result was “inactive”.
In the case of `COc1cc(C)c(C=CC(C)=CC=CC(C)=CC(=O)O)c(C)c1C`, the Potency result is “inactive”.
On the same count and under the same terms, in the case of `C=C1C(=CC=C2CCC[C@]3(C)[C@@H]([C@H](C)C=C[C@H](C)C(C)C)CC[C@@H]23)C[C@@H](O)C[C@@H]1O` it was 8330 nM (active); in that of `C=CCc1cccc(C=NNC(=O)CN2CCN(Cc3ccccc3)CC2)c1O`, 18700 nM (active); in that of `C[C@H](NC(=O)C(C#N)=Cc1cccc(Br)n1)c1ccccc1`, 1870 nM (active).
Still for that read-out and setting: in the case of `O=C(Nc1c(Cl)cncc1Cl)c1ccc(OC(F)F)c(OCC2CC2)c1` it was “inactive”; in that of `Cc1c(O)cccc1C(=O)N[C@@H](CSc1ccccc1)[C@H](O)CN1C[C@H]2CCCC[C@@H]2C[C@@H]1C(=O)NC(C)(C)C`, “inactive”.
Same read-out and setting: in the case of `O=C1NC(=O)C(=Cc2ccc(-c3ccc(F)cc3O)o2)S1` it was “inactive”.
With `O=c1[nH]c(=O)n([C@H]2C[C@@H](O)[C@@H](CO)O2)cc1I`, the Potency was 11800 nM (active).
For the molecule `O=C1Nc2ccc(Cl)cc2C(C#CC2CC2)(C(F)(F)F)O1` (stereo not given), the Potency result is “inactive”.
Same read-out and setting: under `O=C(OCC#CCSc1nnc(-c2cccc3ccccc23)o1)c1cc2ccccc2s1` stands “inactive”; under `NC(=O)NN=Cc1ccc([N+](=O)[O-])o1`, “inactive”; under `C[C@@H]1[C@H](O)[C@@H](C)C=CC=CC=CC=CC=CC=CC=C[C@H](O[C@@H]2O[C@H](C)[C@H](O)[C@H](N)[C@@H]2O)C[C@@H]2O[C@](O)(C[C@@H](O)C[C@@H](O)[C@H](O)CC[C@@H](O)C[C@@H](O)CC(=O)O[C@H]1C)C[C@H](O)[C@@H]2C(=O)O`, “inactive”.
The same measure, in the same setting: under `CC=CC(=O)N(CC)c1ccccc1C` stands “inactive”.
Turning to `N=C1SC(=Cc2ccc(-c3ccc4c(c3)C(=O)NC4=O)o2)C(=O)N1c1ccc(Br)cc1`, the Potency entry was “inactive”.
As to `Cc1nc(NC(=O)N2CCC[C@@H]2C(N)=O)sc1-c1csc(C(C)(C)C)n1`, the Potency is 1480 nM (active).
On the same count and under the same terms, under `CCCCCOC(=O)Nc1nc(=O)n([C@@H]2O[C@H](C)[C@@H](O)C2O)cc1F` (stereo not given in full) stands “inactive”; under `CC(=O)OCC(=O)[C@@]1(O)CC[C@H]2[C@@H]3CCC4=CC(=O)CC[C@]4(C)[C@@H]3C(=O)C[C@@]21C`, “inactive”.
Still for that read-out and setting: in the case of `CCC(C)(C)c1ccc(CC(C)CN2C[C@@H](C)O[C@@H](C)C2)cc1` (stereo not given in full) it was “inactive”.

Another experiment in a line: Quantitative highthroughput screen to assess conditional lethalithy of P12 Ichikawa cells grown in Human Plasma-Like Medium with dialyzed fetal bovine serum (HPLM+ds) (AID 1963879). The settings on record: ATP luminescence, 48 h; Potency: viability; series mostly up to 45.8 µM. The method in brief:
as §1
For `CC(O)=C(C#N)C(=O)Nc1ccc(C(F)(F)F)cc1`, the Potency result is “inactive”.
The same measure, in the same setting: in the case of `C=C1C(=CC=C2CCC[C@]3(C)[C@@H]([C@H](C)CCCC(C)(C)O)CC[C@@H]23)C[C@@H](O)C[C@@H]1O` it was “inactive”.
On the same count and under the same terms, under `CCC[C@@H](NC(=O)[C@@H]1[C@H]2CCC[C@@H]2CN1C(=O)[C@@H](NC(=O)[C@@H](NC(=O)c1cnccn1)C1CCCCC1)C(C)(C)C)C(=O)C(=O)NC1CC1` stands “inactive”; under `CN(C)CC=CC(=O)Nc1cc2c(Nc3ccc(F)c(Cl)c3)ncnc2cc1O[C@H]1CCOC1`, 1660 nM (active).
Same read-out and setting: in the case of `C[C@H]1C[C@H]2[C@@H]3CCC4=CC(=O)C=C[C@]4(C)[C@@H]3C(=O)C[C@]2(C)[C@@]1(O)C(=O)CO` it was “inactive”.
Take `C[C@H]1Oc2cc(cnc2N)-c2c(nn(C)c2C#N)CN(C)C(=O)c2ccc(F)cc21`: the Potency entry was “inactive”.
Same read-out and setting: in the case of `CCc1cnn2c(NCc3ccc[n+]([O-])c3)cc(N3CCCC[C@@H]3CCO)nc12` it was 118 nM (active).
Still for that read-out and setting: under `CC(Cc1ccc(O)c(O)c1)(NN)C(=O)O` (stereo not given) stands “inactive”; under `CC(C(C)N1CC(=O)NC(=O)C1)N1CC(=O)NC(=O)C1` (stereo not given), 13200 nM (active).
Turning to `O=C(O)c1ccc(Nc2ncc3c(n2)-c2ccc(Cl)cc2C(c2c(F)cccc2F)=NC3)cc1`, the Potency was 1180 nM (active).
Same read-out and setting: under `O=c1oc2cc(O)ccc2s1` stands “inactive”.
Still for that read-out and setting: in the case of `NC1CCC(Nc2nc(Nc3ccc(C(=O)N4CCCCC4)cc3)c3ncn(-c4cccc(F)c4)c3n2)CC1` (stereo not given) it was “inactive”; in that of `COc1cc(C)c(C=CC(C)=CC=CC(C)=CC(=O)O)c(C)c1C`, “inactive”; in that of `C=C1C(=CC=C2CCC[C@]3(C)[C@@H]([C@H](C)C=C[C@H](C)C(C)C)CC[C@@H]23)C[C@@H](O)C[C@@H]1O`, 8330 nM (active).
The same measure, in the same setting: in the case of `C=CCc1cccc(C=NNC(=O)CN2CCN(Cc3ccccc3)CC2)c1O` it was 16600 nM (active); in that of `C[C@H](NC(=O)C(C#N)=Cc1cccc(Br)n1)c1ccccc1`, 1480 nM (active); in that of `O=C(Nc1c(Cl)cncc1Cl)c1ccc(OC(F)F)c(OCC2CC2)c1`, “inactive”.
Take `Cc1c(O)cccc1C(=O)N[C@@H](CSc1ccccc1)[C@H](O)CN1C[C@H]2CCCC[C@@H]2C[C@@H]1C(=O)NC(C)(C)C`: the Potency entry was “inactive”.
Same read-out and setting: in the case of `O=C1NC(=O)C(=Cc2ccc(-c3ccc(F)cc3O)o2)S1` it was “inactive”; in that of `O=C1Nc2ccc(Cl)cc2C(C#CC2CC2)(C(F)(F)F)O1` (stereo not given), “inactive”.
Same read-out and setting: under `O=C(OCC#CCSc1nnc(-c2cccc3ccccc23)o1)c1cc2ccccc2s1` stands “inactive”; under `NC(=O)NN=Cc1ccc([N+](=O)[O-])o1`, “inactive”; under `C[C@@H]1[C@H](O)[C@@H](C)C=CC=CC=CC=CC=CC=CC=C[C@H](O[C@@H]2O[C@H](C)[C@H](O)[C@H](N)[C@@H]2O)C[C@@H]2O[C@](O)(C[C@@H](O)C[C@@H](O)[C@H](O)CC[C@@H](O)C[C@@H](O)CC(=O)O[C@H]1C)C[C@H](O)[C@@H]2C(=O)O`, “inactive”.
On the same count and under the same terms, in the case of `CC=CC(=O)N(CC)c1ccccc1C` it was “inactive”; in that of `Cc1nc(NC(=O)N2CCC[C@@H]2C(N)=O)sc1-c1csc(C(C)(C)C)n1`, 1660 nM (active).
In the case of `CCCCCOC(=O)Nc1nc(=O)n([C@@H]2O[C@H](C)[C@@H](O)C2O)cc1F` (stereo not given in full), the Potency result is “inactive”.
As for `CCC(C)(C)c1ccc(CC(C)CN2C[C@@H](C)O[C@@H](C)C2)cc1` (stereo not given in full), the Potency result is “inactive”.
